High-throughput results (PubChem)
This is a sample that favours compounds with a hit; in the whole collection about 2.9% have one here.
HSF1 inhib: HSF1 inhibition; NIH3T3-HGL HSE-luciferase, MG132-induced, luminescence 8 h; hits give low values; activity change, negative = inhibition, % at 7.5 µM (by protocol); 300,000 tested, 0.77% active;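 active means more than half of replicate wells show activity change below -50%, luminescence cut by over half; inconclusive means some wells, but at most half, below -50%; inactive means no replicate well below -50%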;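 further: luciferase reports HSF-1 transcriptional activity via heat shock element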
S1P3 antag: blocks the human S1P3 receptor; inhibition, % at 4.98 µM; Q99500; AID 485; 170,000 tested, 0.27% active; CHO S1P3 NFAT-BLA reporter, FRET fluorescence, antagonist mode;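 active means inhibition above the plate cutoff, the mean inhibition of test wells on that plate plus 3 SD, cut at about 28% in these data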;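 further: cells challenged with S1P at its EC80 of 0.8 µM; blue over green emission ratio from cleaved BLA substrate after 4 h stimulation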
HSF1 activator: increases HSF-1 driven luciferase reporter signal; NIH3T3-HGL HSF-1 luciferase reporter, MG132, 8 h; 100% = twice DMSO control signal; activation, % at 9 µM; 300,000 tested, 1.7% active; AID 504408;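 active means mean replicate activation of at least 50% with a set share of replicates each reaching 50%; inconclusive means only one of those two conditions met; inactive means mean below 50% and too few replicates reaching it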
S1P4 ag: human S1P4 receptor agonism; O95977; activation, % at 4.98 µM; 220,000 tested, 0.35% active; S1P4-expressing cell line, agonist reporter assay; AID 1509; in the data active means activation above about 11%
Target sequence (O95977 whole entry, looked up): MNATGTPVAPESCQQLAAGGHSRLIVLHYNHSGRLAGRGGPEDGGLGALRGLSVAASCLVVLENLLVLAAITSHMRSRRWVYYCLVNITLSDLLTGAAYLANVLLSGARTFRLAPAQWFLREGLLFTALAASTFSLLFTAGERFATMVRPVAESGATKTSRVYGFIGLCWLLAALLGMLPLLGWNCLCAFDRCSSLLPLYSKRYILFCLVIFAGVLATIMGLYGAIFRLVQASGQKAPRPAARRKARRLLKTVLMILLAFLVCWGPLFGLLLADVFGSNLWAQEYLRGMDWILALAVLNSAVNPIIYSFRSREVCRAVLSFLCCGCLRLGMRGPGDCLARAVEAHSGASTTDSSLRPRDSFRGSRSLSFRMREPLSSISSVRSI
S1P4 antag: blocks the human S1P4 receptor; O95977; S1P4-expressing cells, antagonist mode, reporter read-out; inhibition, % at 4.98 µM; 220,000 tested, 0.26% active; AID 1510; in the data active means inhibition above about 29%
Hsp70 act: transcriptional activators of Hsp70. HeLa Hsp70 promoter luciferase reporter, luminescence; scaled: vehicle 0, proteasome-inhibitor control 100%. 200,000 tested, 0.04% active. activation, % at 10 µM. AID 1203;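 active means activation above the mean across all tested compounds plus 3 SD, cutoff set per campaign, cut at about 5.5% in these data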
Numbers stand for hits; n = inactive; u = inconclusive; x = not tested or not shown.

SMILES	HSF1 inhib	S1P3 antag	HSF1 activator	S1P4 ag	S1P4 antag	Hsp70 act
O=c1c2cc(N3CCOCC3)ccc2[nH]c(=S)n1Cc1ccccn1	n	x	67	n	n	n
O=C(c1ccc(F)cc1)C(CN1CCOCC1)c1ccccc1 (stereo not given)	n	n	n	n	n	n
O=c1oc2c(CN3CCCCC3)c(O)ccc2cc1-c1nc2ccccc2[nH]1	x	n	x	x	x	x
CCOC(=O)C1=C(CS(=O)(=O)c2ccccc2)NC(=O)NC1c1ccccc1OC (stereo not given)	n	x	n	x	x	x
Cn1cc(C(=O)N/N=C/C(Br)=C\c2ccccc2)ccc1=O	n	x	87.1	n	n	n
O=C(NCc1ccccn1)NC1CCCCC1	n	n	n	n	n	n
CC1CCCC(C)N1C(=O)COC(=O)CSc1ccc(C(N)=O)cc1[N+](=O)[O-] (stereo not given)	n	x	n	x	x	x
CCN1CCSc2ccc(C(=O)NCc3cccc(Br)c3)cc21	n	x	121	x	x	x
CCOc1cc(S(=O)(=O)n2nc(C)cc2C)ccc1F	n	n	n	n	n	n
COc1cccc(NC(=O)CSc2nc(=O)n(Cc3ccncc3)c3c2CCCC3)c1	n	x	n	x	x	x
COc1ccc(-c2cc(C(F)(F)F)nc(S(=O)(=O)CCC(=O)N3CCOCC3)n2)cc1	n	n	106.4	n	n	n
CC(=O)N/C(=C/c1ccc(OS(=O)(=O)c2ccc(C)cc2)cc1)C(=O)Nc1ccc(C(=O)O)cc1	n	n	n	n	n	x
CCC(O)c1nc2ccccc2n1CCc1ccccc1 (stereo not given)	n	x	n	x	x	x
C=CCn1cccc(C(=O)Nc2ccc(C)cc2)c1=O	n	x	56	x	x	x
Cc1ccc(C(=O)Nc2ccccc2C(=O)O)cc1S(=O)(=O)NCc1ccccc1	-92	n	n	n	n	n
Cc1ccc(NC(=O)CC2=NC(=O)C(CC(=O)Nc3ccccc3F)S2)cc1 (stereo not given)	n	n	n	n	n	n
O=C1/C(=C/c2ccc(Br)cc2)Oc2cc(O)ccc21	n	x	n	x	x	x
O=C(Cc1ccccc1Cl)N1CCN(c2ncccn2)CC1	n	n	n	n	n	n
CC(/C=C1\SC(=S)N(CCCC(=O)Nc2ccc(C(=O)O)cc2)C1=O)=C\c1ccccc1	n	n	61	n	n	n
COc1ccc(CNC(=O)c2c(C)oc3c2C(=O)c2ccccc2C3=O)cc1	n	n	n	n	n	n
COc1cc(CNCCSc2nnnn2C)cc(Br)c1OCc1ccc(F)cc1	n	x	n	n	n	n
Cc1cnc(NC(=O)COc2ccccc2)s1	n	n	61.4	n	n	n
COc1ccc(NC(=O)C(Sc2ccccc2)c2ccccc2)c(OC)c1 (stereo not given)	n	n	n	n	n	n
O=C(CCCCCCN1C(=O)c2ccccc2C1=O)N1CCC(c2ccccc2)C1 (stereo not given)	-64	x	n	n	n	n
CCCc1cc(O)c2c(C)cc(=O)oc2c1	n	x	n	n	n	n
SMILES	HSF1 inhib	S1P3 antag	HSF1 activator	S1P4 ag	S1P4 antag	Hsp70 act
CC(=O)Nc1ccc2c(c1)nc(CCN1CCC(C)CC1)n2C	n	x	n	n	n	n
Cc1ccsc1/C=N/NC(=O)c1nnn(-c2nonc2N)c1CSc1ccccc1	n	x	n	x	x	x
O=[N+]([O-])c1ccccc1N/N=C/c1ccc2c(c1)OCO2	n	n	65	n	n	n
O=C(CSc1ccccn1)c1ccc(F)cc1	n	n	n	n	n	n
CC(=NCCc1ccccc1)C1=C(O)CCC1=O	n	x	n	n	n	n
CN(C)S(=O)(=O)N1CCC(Oc2cccc(C(=O)N3CCCCCCC3)c2)CC1	n	x	n	x	x	x
O=c1c2c3c(sc2ncn1/N=C/c1ccc([N+](=O)[O-])o1)CCCC3	n	x	265.7	n	n	n
Cc1cc(C)nc(NNC2=CC(=[N+]3CCCCC3)CC(C)(C)C2)n1	-71	n	n	n	n	n
COc1ccc(OC)c(CCNC(=O)C(C)n2nc(C)c3c(C)n(-c4ccc(C)cc4)nc3c2=O)c1 (stereo not given)	n	x	n	x	x	x
CCN(CC)S(=O)(=O)c1cc(C(=O)Nc2cc(C)on2)ccc1Cl	-61	x	n	x	x	x
Cc1c(-n2c(O)c(C3=c4ccccc4=NC3=O)sc2=O)c(=O)n(-c2ccccc2)n1C	n	n	n	n	n	n
c1ccc(CCNc2nc3ccccc3s2)cc1	n	x	56	n	n	n
COc1ccc(OC)c(-c2cc(C(=O)Nc3cc(C)on3)no2)c1	-64	n	n	n	n	n
CCc1nnc(NC(=O)CC23CC4CC(CC(Br)(C4)C2)C3)s1	n	x	58	x	x	x
O=C(Nc1ccc2ccccc2c1)[C@@H]1C[C@H]1[C@@H](NP(=O)(c1ccccc1)c1ccccc1)c1ccccc1	x	n	x	n	n	n
O=C(CSCc1ccccc1Cl)Nc1c[nH]c(=O)[nH]c1=O	n	n	n	n	n	n
CC(C)CCNC(=O)C1CCCN1C(=O)NC1CCCCC1 (stereo not given)	-72	x	n	n	n	n
CN1C(=O)C(CC(=O)Nc2ccc(Cl)cc2)N(Cc2ccco2)C1=S (stereo not given)	n	n	53.4	n	n	n
COc1ccc(/C=C(\C#N)C(=O)Nc2ccccn2)cc1	n	x	75	x	x	x
CSc1nccc(N/N=C/c2ccccc2)n1	n	x	72	x	x	x
O=C(Nc1ccc(N2CCOCC2)cc1)c1ccc([N+](=O)[O-])o1	n	x	146	x	x	x
Cc1ccc2c(c1)N=C(c1ccccc1)CC(C(Cl)Cl)=N2	n	n	61	n	n	x
COc1ccc(-c2cc(C(=O)NCc3ccco3)c3ccccc3n2)cc1	n	x	86	x	x	x
COC(=O)c1nn(-c2ccccc2)c(Sc2ccc(Cl)cc2)c1/C=N/O	n	x	n	n	n	n
COc1ccc2cc3cc(C(=O)NCc4ccc5c(c4)OCO5)oc3nc2c1	n	n	n	n	n	n
SMILES	HSF1 inhib	S1P3 antag	HSF1 activator	S1P4 ag	S1P4 antag	Hsp70 act
CCOC(=O)c1c(C)[nH]c(C2=NNC(=Nc3cccc(Cl)c3)SC2)c1C	-74.8	n	n	n	n	n
Cc1cc(C)cc(NC(=O)CCn2c(=S)[nH]c3ccccc3c2=O)c1	n	x	n	x	x	x
CCN(CC)C(=O)c1[nH]cnc1C(=O)N[C@@H](C)C(=O)OC(C)(C)C	n	n	n	n	n	n
COc1ccc2oc(C(=O)OCC(=O)NC3(C#N)CCCC3)c(C)c2c1	n	x	n	x	x	x
O=C(COC(=O)c1ccccc1C(=O)OCC(=O)NCCc1c[nH]c2ccccc12)NCCc1c[nH]c2ccccc12	n	x	n	x	x	x
Nc1c2c(nc3ccccc13)N(c1ccccc1)CC2	-53	x	n	x	x	x
Cc1nn(C(C)C(=O)NCc2cccs2)c(C)c1[N+](=O)[O-] (stereo not given)	n	n	n	n	n	n
O=S(=O)(c1ccccc1)c1ncc(C(F)(F)F)cc1Cl	n	n	u	n	n	n
COc1ccc(CN(C(=O)c2cc3ccccc3oc2=O)C2CCS(=O)(=O)C2)cc1OC (stereo not given)	n	x	56	x	x	x
Cc1nn(-c2ccccc2)c2sc(C(=O)O)cc12	n	x	n	n	n	n
COc1ccc(Cl)cc1NC(=O)CN(C)C(=O)Cn1c(=O)oc2ccccc21	-58	x	n	x	x	x
